40 compounds from PubChem BioAssay (EPA / NIEHS) can be followed below.

In general, AC50 refers to the concentration giving half of the maximal activity seen.

Several values for one entry are separate records, joined by “and”; a condition that tells them apart may be missing. Identical values can stand only once. Activity calls are given as the source filed them. How the source made its calls: active means hit-call score of the fitted dose curve at least 0.9, where 1 is the maximum; inactive means score below 0.9.

The assay is described as follows: BSK_3C_VCAM1: BioMAP Diversity Plus: 3C Assay for Vascular cell adhesion molecule 1 (VCAM1) Biomarker Activity (AID 2282999). The following applies: BioMAP 3C HUVEC, VCAM1 ELISA, cytokine-stimulated; actives raise or lower the signal. Here is the method:
BSK_3C is a cell-based, multiplexed-readout assay that uses umbilical vein endothelium, a human vascular primary cell, with measurements taken at 24 hours after chemical dosing in a 96-well plate.BSK_3C_VCAM1 is an assay component measured in the BSK_3C assay. It measures VCAM-1 antibody related to regulation of gene expression using ELISA technology.Data from the assay component BSK_3C_VCAM1 was analyzed into 1 assay endpoint. This assay endpoint, BSK_3C_VCAM1, was analyzed with bidirectional fitting relative to DMSO as the negative control and baseline of activity. Using a type of binding reporter, gain or loss-of-signal activity can be used to understand changes in the signaling as they relate to the gene VCAM1. Furthermore, this assay endpoint can be referred to as a primary readout, because this assay has produced multiple assay endpoints where this one serves a signaling function. To generalize the intended target to other relatable targets, this assay endpoint is annotated to the cell adhesion molecules intended target family, where the subfamily is Immunoglobulin CAM.
The levels of cell surface (or secreted, indicated by the prefix "s") biomarker endpoints were measured by ELISA. Overt cytotoxicity to cells in confluent adherent cultures (all systems other than the BT system) was assessed by measuring total protein levels using sulforhodamine B (SRB) staining in parallel cultures at the time of biomarker measurements, indicated as SRB endpoints. For proliferation assays for adherent cell types, individual cell types are cultured at sub-confluence and relative cell numbers quantified by SRB staining at time points optimized for each system (48 h: 3C and CASM3C systems; 72 h: BT and HDF3CGF systems; 96 h: SAg system). SRB was performed by staining cells with 0.1% SRB after fixation with 10% TCA and reading wells at 560 nm.Viability and proliferation of PBMC (T cells) was quantified by Alamar Blue reduction for the SAg and BT systems. For PBMC viability (referred to as PBMC Cytotoxicity within the assay endpoint names), cells were plated (75,000/well in a 96-well plate) and then chemical samples added for 1 h before addition of activators, SEB and TSST-1 (20 ng/mL final concentration each). Cells were incubated for 90 h. Then, Alamar Blue (20 uL/well) (Invitrogen, Cat DAL1100) was added for 6 h, and the plates were read with a fluorescence microplate reader at 546/580 nm (excitation/emission). For PBMC proliferation, cells were plated and activated as above but incubated for only 16 h prior to addition of Alamar Blue. Plates were read after 6 h.
Background: An ELISA detects its analyte on a solid surface through an enzyme-linked reagent.
Turning to `OCC(O)CC(F)(F)C(F)(F)C(F)(F)C(F)(F)C(F)(F)C(F)(F)C(F)(F)C(F)(F)F` (stereo not given), the outcome was inactive.
Still for that read-out and setting: for `CC(C)(C)c1cc(CCC(=O)NCCCCCCNC(=O)CCc2cc(C(C)(C)C)c(O)c(C(C)(C)C)c2)cc(C(C)(C)C)c1O` the value was “inactive”; for `FC(F)(F)C(F)(F)C(F)(F)C(F)(F)C(F)(F)C(F)(F)CC[Si](Cl)(Cl)Cl`, “inactive”.
Turning to `CCN(CC)c1ccc(N=Nc2ccccc2)cc1`, the AC50 is 20 µM (active).
As for `Nc1cc([N+](=O)[O-])cc(Cl)c1O`, the result was inactive.
Still for that read-out and setting: for `C[C@]12CC[C@H]3C(=CCc4cc(O)ccc43)[C@@H]1CCC2=O` the value was “inactive”.
As for `C=CC(=O)OCCC(F)(F)C(F)(F)C(F)(F)C(F)(F)F`, the concentration at half-maximal activity (AC50) was 16.6 µM (active) and 15.6 µM (active).
Regarding `CNS(=O)(=O)C(F)(F)C(F)(F)C(F)(F)C(F)(F)C(F)(F)C(F)(F)C(F)(F)C(F)(F)F`, the outcome was inactive.
The same measure, in the same setting: under `CN(C(=O)C(F)(F)C(F)(F)C(F)(F)F)[Si](C)(C)C` stands “inactive”.
In the case of `Cc1cc(O)c(C(C)(C)C)cc1C(C)(C)C`, the concentration at half-maximal activity (AC50) is 4.42 µM (active).
On to `O=C(O)C(F)(F)OC(F)(F)C(F)(F)OC(F)(F)C(F)(F)OC(F)(F)F`, for which the outcome was inactive.
Same read-out and setting: for `OCCCCC(F)(F)C(F)(F)C(F)(F)C(F)(F)F` the value was “inactive”; for `O=C(O)C(F)(F)C(F)(F)C(F)(F)C(=O)O`, “inactive”.
Regarding `O=C1C=CC(=O)N1c1ccc(Cc2ccc(N3C(=O)C=CC3=O)cc2)cc1`, the AC50 was 7.45 µM (active).
`Cc1ccc(O)c(-n2nc3ccccc3n2)c1`: the result was inactive.
As to `C=C(C)C(=O)OCC(F)(F)C(F)(F)C(F)(F)C(F)F`, the outcome was inactive.
Take `O=S(=O)(O)CCC(F)(F)C(F)(F)C(F)(F)C(F)(F)F`: the outcome was inactive.
Still for that read-out and setting: under `OCC(F)(F)C(F)(F)C(F)(F)CO` stands “inactive”.
Regarding `C=CC(=O)OCC(F)(F)C(F)(F)C(F)(F)COC(=O)C=C`, the half-maximal activity concentration (AC50) was 15.6 µM (active) and 20.5 µM (active).
Take `O=S(=O)(Cl)C(F)(F)C(F)(F)C(F)(F)C(F)(F)C(F)(F)C(F)(F)C(F)(F)C(F)(F)F`: the result was inactive.
On the same count and under the same terms, for `O=S(=O)(O)CCC(F)(F)C(F)(F)C(F)(F)C(F)(F)C(F)(F)C(F)(F)C(F)(F)C(F)(F)F` the value was “inactive”; for `C[Si](Cl)(Cl)CCC(F)(F)C(F)(F)C(F)(F)C(F)(F)C(F)(F)C(F)(F)F`, “inactive”.
Same read-out and setting: for `NC(=O)C(F)(F)C(F)(F)C(F)(F)C(F)(F)C(F)(F)C(F)(F)C(F)(F)F` the value was “inactive”; for `O=C(F)C1(F)C(F)(F)C(F)(F)C(F)(F)C(F)(F)C1(F)F`, “inactive”; for `OC(O)C(F)(F)C(F)(F)F`, “inactive”.
Take `Cc1cnccn1`: the result was inactive.
The same measure, in the same setting: for `O=C=Nc1cccc2c(N=C=O)cccc12` the value was “inactive”.
Still for that read-out and setting: under `COC(F)(C(F)F)C(F)(F)F` (stereo not given) stands “inactive”.
Consider `Cc1cc(C)c(O)c(C(C)(C)C)c1`, for which the half-maximal activity concentration (AC50) was 31.6 µM (active).
`Brc1nc2ccccc2s1`: the outcome was inactive.
Consider `CCOC(C=C(C)CCC=C(C)C)OCC`, for which the AC50 is 34 µM (active).
As to `OCC(F)(F)C(F)(F)C(F)(F)C(F)(F)C(F)(F)C(F)(F)C(F)(F)C(F)(F)CO`, the result was inactive.
On to `O=C(O)CCC(F)(F)C(F)(F)C(F)(F)C(F)(F)C(F)(F)C(F)(F)C(F)(F)F`, for which the result was inactive.
Turning to `CCN=C1C=CC(=C(c2ccc(N(CC)CC)cc2)c2ccc(N(CC)CC)cc2)c2ccccc21`, the AC50 was 2.64 µM (active) and 2.81 µM (active).
`C=CC(=O)OCC(F)(F)C(F)(F)C(F)(F)C(F)(F)C(F)(F)C(F)(F)C(F)(F)C(F)F`: the result was inactive.
For the compound `CC(C)CCCC(C)CCO` (stereo not given), the half-maximal activity concentration (AC50) was 33.9 µM (active).
`CCN(CC)c1ccc2c(c1)Oc1cc(N(CC)CC)ccc1C21OC(=O)c2ccccc21`: the outcome was inactive.
Consider `CO[Si](C)(CCC(F)(F)C(F)(F)C(F)(F)C(F)(F)C(F)(F)C(F)(F)F)OC`, for which the result was inactive.
`O=S(=O)(OCC(F)(F)F)C(F)(F)C(F)(F)C(F)(F)C(F)(F)F`: the outcome was inactive.
On the same count and under the same terms, under `O=C(c1ccccc1)c1ccc(O)cc1O` stands “inactive”.
